Many of the other results were omitted from the sample, so hits are more common in it than they were.
Dicer inh = inhibitors of Dicer pre-microRNA processing, primary screen, biochemical, cat-ELCCA, chemiluminescence; cat-ELCCA pre-miR-21 Dicer processing; stronger effect = higher value; AID 1347074, 2019; z-score at 25 µM; 6% of 47,000 active; Endoribonuclease Dicer (Homo sapiens), Q9UPY3; in the data active means z-score above about 3, passing the limit was not always enough;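 further: higher signal means more uncleaved substrate so more Dicer inhibition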
A number is an active result; – = inactive.

SMILES	Dicer inh
CCn1c(C(C)Oc2ccc(Cl)cc2)n[nH]c1=S (stereo unspecified)	–
COc1ccccc1NC(=S)NNC(=O)CC#N	–
Cc1ccc(-c2nnc3c4ccccc4c(C)nn23)cc1S(=O)(=O)NC(C)(C)C	–
Cc1ccc(NC(c2cccnc2)c2ccc3cccnc3c2O)cc1C (stereo unspecified)	–
COc1ccc(CCN2C(=O)C(Oc3ccccc3C)C2c2ccc3c(c2)OCO3)cc1 (stereo unspecified)	–
Cc1ccc2nc(C3C(=O)c4ccc(O)cc4C3=O)cc(C)c2c1 (stereo unspecified)	3.69
CCOC(=O)CSc1nc(NC)c2c3c(sc2n1)CCCC3	3.2
CCn1c2ccccc2c2cc(C3C(C(=O)OCC4CCCO4)=C(C)NC4=C3C(=O)CCC4)ccc21 (stereo unspecified)	–
COCCCN1C(=O)C(=O)/C(=C(\O)c2ccc(C)cc2)C12C(=O)N(C)c1ccccc12 (stereo unspecified)	–
CSc1ssc(=Nc2cccc(C(F)(F)F)c2)c1-c1ccccc1	–
O=S(=O)(NC(=NCCc1ccccc1)Nc1cccc(Cl)c1)c1ccccc1	–
O=C1CC(c2ccco2)CC2=C1C(c1ccccc1O)n1c(nc3ccccc31)N2 (stereo unspecified)	–
O=C(Nc1nc2ccccc2c(=O)s1)c1ccco1	–
Cn1cc(Br)c(-c2cccc(N3C(=O)CC(C)(C)CC3=O)c2)n1	–
Nc1ccc(Sc2cc(Cl)ccc2Cl)nc1	–
CC(C)(C)OC(=O)C(C)(C)S(=O)(=O)c1ccc(Cl)cc1	–
C=CCOc1c(Cl)cc(CNCCSc2nnnn2C)cc1OC	–
COC(=O)c1sc(-c2ccccc2)cc1NS(=O)(=O)c1ccc(Cl)cc1Cl	–
O=[N+]([O-])C1=Cc2ccccc2OC1c1ccccc1Cl (stereo unspecified)	–
O=C(Nc1cccc(C(F)(F)F)c1)c1cncc(C#Cc2ccccc2)c1	–
O=C1C(Oc2ccccc2)C(c2ccc(F)cc2)N1Cc1ccc2c(c1)OCO2 (stereo unspecified)	–
COc1ccc(C2=Nc3cccc4cccc(c34)N2)cc1	–
CCCOc1cccc(C2c3c(oc4ccccc4c3=O)C(=O)N2c2ccccn2)c1 (stereo unspecified)	–
CCOC(=O)c1ccc(N2CCCCC2)c(NC(=O)c2sc3ccccc3c2Cl)c1	–
CCOC(=O)/C(C#N)=C/Nc1cc(C)c(OS(=O)(=O)c2cc(Cl)cc(Cl)c2)c(Cl)c1	–
SMILES	Dicer inh
Cc1cccc(NC(c2cccnc2)c2ccc3cccnc3c2O)n1 (stereo unspecified)	3.46
Cc1[nH]n(-c2nc3ccccc3[nH]2)c(=O)c1C1OC(=O)c2ccccc21 (stereo unspecified)	3.8
CCN(CC)Cc1cc(C(C)C)c(O)c(C(C)C)c1	4.1
COc1cccc(C2Nc3ccc(C)cc3-c3cc(C)nn32)c1O (stereo unspecified)	3.04
O=S(=O)(c1ccccc1)N1CCSC1c1ccc(Br)cc1 (stereo unspecified)	–
Cc1nc(SCc2c(F)cccc2Cl)[nH]c(=O)c1C	–
CCOc1cc(C2C3=C(CC(C)(C)CC3=O)NC3=C2C(=O)CC(C)(C)C3)cc(Br)c1O	–
CCCNC(=O)NCCN1CCNC1=O	–
O=C(O)c1ccc2nc(-c3ccccc3)sc2c1	3.8
CCOC(=O)c1c(NC(=O)c2ccco2)sc2c1CCCCC2	5.7
Cc1c(C)c(C)c(CSC(=N)c2ccc[nH]2)c(C)c1C	–
Cc1ccc2nc(SCc3nc(-c4ccccc4C)no3)[nH]c2c1	3
Cc1ccc(-c2nc(C3CCCCC3)no2)cc1	–
Cc1nn(C)c2sc(C(=O)NCc3ccc(N4CCN(C)CC4)cc3)cc12	–
CCc1ccc(-c2c(C#N)c(N)nc3c2CCCCCC3)s1	–
Cc1ccc(-c2cc(O)cc3sc(=O)oc23)cc1C	6.6
CCOC(=O)c1sc(SCC(=O)c2ccc(Cl)cc2)nc1C	–
Cc1onc(-c2c(Cl)cccc2Cl)c1NC(=O)NN1CCCCC1	–
Cc1onc(-c2ccccc2)c1C(=O)n1cccc1	–
CC1(C)NC(=O)N(CC(O)COc2ccc(Br)cc2)C1=O (stereo unspecified)	3.1
CC(C)CCN1Cc2ccccc2C1	5.1
Cc1ccc(/C=C/c2noc(-c3ccccc3O)n2)o1	–
COc1cc(-c2nnc3ccc(C(F)(F)F)cn23)ccc1OCc1ccccc1	–
C=CCn1c(SCC(=O)c2c(C)[nH]c3ccccc23)nnc1-c1ccccc1	–
O=C(O)C1C2C=CC3(CN(c4ccccc4)C(=O)C13)O2 (stereo unspecified)	–
SMILES	Dicer inh
CCCCCCn1c(C(C)O)nc2ccccc21 (stereo unspecified)	–
Cc1ccc(S(=O)(=O)Nc2sc3c(c2C(N)=O)CCCC3)cc1	–
Cc1nn(C)c(C)c1NC(=O)CCSc1nc(-c2ccco2)cc(C(F)(F)F)n1	3
CCCCc1ccc(NC(=O)CSc2cccc(Cl)c2Cl)c(C)c1	–
COC(=O)Cc1[nH]nc2c1C(c1ccc(F)cc1F)C(C#N)=C(N)O2 (stereo unspecified)	–
CCCOCC1CC2(CC(C)(c3csc(Nc4ccc(C)cc4)n3)OC2=O)C(=O)O1 (stereo unspecified)	–
Oc1ccc(NCc2cccs2)cc1	–
COc1ccc(CCNC(=S)NC2CC3CCC2C3)cc1OC (stereo unspecified)	–
COC(=O)c1cccc2cccc(I)c12	–
O=S(=O)(c1ccc(Cl)c(Cl)c1)N1CCSCC1	–
CC1Oc2ccc(C(=O)CCC(=O)O)cc2NC1=O (stereo unspecified)	–
COc1ccc(C2Oc3ccccc3C3CC(c4ccc(C)o4)=NN32)cc1OC (stereo unspecified)	–
CCCC12CN3CC(CCC)(CN(C1)C3c1ccc(OC)c(OC)c1)C2=O (stereo unspecified)	–
Cc1cccc(-n2ncc3ccccc3c2=O)c1	4.2
Oc1c(C(Nc2ccccc2Cl)c2cccnc2)ccc2cccnc12 (stereo unspecified)	6.2
C=CCn1c(SCC(C)=O)nnc1-c1ccc2ncccc2c1	–
Cc1ccc(C(NC(=O)C(C)C)c2ccc3cccnc3c2O)cc1 (stereo unspecified)	–
CCCCCOCC1CC2(CC(C)(c3csc(Nc4ccccc4)n3)OC2=O)C(=O)O1 (stereo unspecified)	–
CCOC(=O)Cn1cc(C#N)c(=O)[nH]c1=O	–
COc1cc(C2(C)SCc3cc(C)c(C)cc3CS2)ccc1O	–
CC1=CC(C)(C)Nc2ccc(OC(=O)c3cccc(Br)c3)cc21	3.1
COc1ccc(O)c(C2=NN3C(C2)c2cccc(OC)c2OC3c2cccc(F)c2)c1 (stereo unspecified)	–
Cc1c(Cl)cccc1Nc1n[nH]c(=S)s1	–
Cc1cc(Cl)cc(C)c1OCCn1ccnc1	–
Cc1cc(Cc2ccc(C(F)(F)F)cc2)c(=O)[nH]n1	3.1
SMILES	Dicer inh
CCC(=O)Nc1nonc1-c1nc2ccccc2n1CCC(C)C	–
Cc1cc(C)c2c(n1)sc1c(=O)n(/N=C/c3ccccc3)c(C)nc12	–
Cc1c(C)c(C)c(S(=O)(=O)Oc2ccc(Cl)c(Cl)c2)c(C)c1C	–
CCSc1nc(-c2ccc(Cl)cc2)[nH]c(=O)n1	–
O=C(NCc1ccco1)c1nn2c(c1Cl)NC(c1ccc(F)cc1)CC2C(F)(F)F (stereo unspecified)	4.9
O=C(c1ccccc1)n1nccc1C(c1ccccc1)c1ccccc1	–
O=C(CSc1nn2cnnc2s1)N1CCc2ccccc21	3.15
Cc1ccccc1Nc1nc(C2(C)CC(C(C)C)C(=O)O2)cs1 (stereo unspecified)	–
O=C(Nc1ccc(Cl)cc1)C1CC(=O)N(Cc2ccc(F)cc2)C1 (stereo unspecified)	–
Cc1nnc(SCC(=O)Nc2ncc3c(n2)CC(c2ccco2)CC3=O)s1 (stereo unspecified)	–
Brc1ccc(-c2ccc(/C=C/c3nc4ccccc4o3)o2)cc1	8.2
